The list is not random: actives were taken first. Their share in the collection is about 3.4%.
MEKK3 PB1 HTS – modulators of MEKK3-MEK5 PB1 binding, primary screen, biochemical, wildtype MEKK3, multiplex bead flow cytometry, Alexa488-MEK5 | binding response (% of control), % at 10 µM | 290,000 tested, 1.4% active | bead-based flow cytometry, Alexa488-MEK5 binding to MEKK3; actives lie on both sides; 0 = blocked by unlabeled MEK5, 100 = vehicle;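 active means binding response more than 3 SD above or below the average of its plate-row segment, actives on both sides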;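 further: Alexa488 bead fluorescence after subtracting the streptavidin-only scavenger bead signal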
MEKK2wt PB1 HTS – modulators of MEK5 binding to wildtype MEKK2, primary screen, biochemical, multiplex bead flow cytometry, Alexa488-MEK5 | binding response (% of control), % at 10 µM | 290,000 tested, 1.1% active | Alexa488-MEK5 binding to MEKK2 WT; actives lie on both sides; in the data active means binding response below about 67% or above about 130%
MEKK2mut PB1 HTS – MEK5 binding signal on mutant MEKK2 PB1, primary screen, biochemical, multiplex bead flow cytometry, Alexa488-MEK5. Alexa488-MEK5 binding to MEKK2 mutant. percent response, % at 10 µM. 290,000 tested, 0.35% active. AID 1530, 2009; in the data active means percent response above about 24%, passing the limit was not always enough
NTR1 agonist – agonists of human NTR1, primary screen, imaging, U2OS cells, beta-arrestin-GFP, high content | Neurotensin receptor type 1 (Homo sapiens), P30989 | NTR1-U2OS beta-arrestin-GFP spot imaging, agonist mode | activation, % at 20 µM | 330,000 tested, 0.17% active;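 active means activation at or above 40% of the spot to cytoplasm intensity ratio, with at least 20 cells analyzed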;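 further: 0% = DMSO without peptide and 100% = 100 nM NTR1 peptide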
Target sequence (P30989 whole entry, looked up): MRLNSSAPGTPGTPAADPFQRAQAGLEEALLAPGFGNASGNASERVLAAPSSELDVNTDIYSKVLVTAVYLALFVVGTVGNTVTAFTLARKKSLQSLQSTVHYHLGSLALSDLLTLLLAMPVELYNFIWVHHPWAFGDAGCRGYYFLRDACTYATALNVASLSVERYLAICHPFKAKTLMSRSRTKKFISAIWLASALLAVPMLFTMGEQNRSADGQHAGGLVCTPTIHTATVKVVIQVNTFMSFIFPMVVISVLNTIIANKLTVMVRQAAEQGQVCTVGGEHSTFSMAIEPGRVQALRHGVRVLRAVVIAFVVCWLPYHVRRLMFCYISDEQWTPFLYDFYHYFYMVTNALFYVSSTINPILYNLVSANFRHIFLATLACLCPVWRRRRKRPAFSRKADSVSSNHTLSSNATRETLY
TMEM16A act – TMEM16A chloride channel activators or potentiators, primary screen, cell-based, HTS; HEK293 TMEM16A/YFP-H148Q/I152L, iodide quench fluorescence; active compounds read low; B-score at 10 µM; 340,000 tested, 0.3% active; AID 623877, 2012;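 active means fluorescence-ratio B-score plate-corrected deviation score at least 3 library SD below zero, with starting fluorescence score within 5 deviations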;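 further: channel opened by trigger with iodide after compound preincubation; score built on the fluorescence ratio of max minus min over baseline; more negative score means more quench and so TMEM16A activation or potentiation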
TMEM16A inh – TMEM16A chloride channel inhibitors, primary screen, cell-based, HTS; HEK293 TMEM16A/YFP iodide influx fluorescence, ionomycin; normalized B-score (activity score, 25-100; higher = stronger inhibition) at 10 µM; 310,000 tested, 1.2% active; AID 588511, 2011;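 active means ratio plate-corrected score three or more library SD toward inhibition, starting fluorescence score within five deviations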;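 further: score derived from kinetic fluorescence span divided by baseline fluorescence per well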
MEKK2wt confirm – modulators of MEK5 binding to wildtype MEKK2, confirmation, biochemical, single concentration, multiplex bead flow cytometry. shares compounds with MEKK3 PB1 HTS. Alexa488-MEK5 binding to MEKK2 WT; actives lie on both sides. binding response (% of control), % at 10 µM. 5,900 tested, 2.4% active; in the data active means binding response below about 16% or above about 210%; inactive means in between
MEKK2mut-MEK5 – mutant MEKK2 PB1-MEK5 binding signal retest – biochemical, single concentration, multiplex bead flow cytometry, confirmation. shares compounds with MEKK3 PB1 HTS. Alexa488-MEK5 binding to MEKK2 mutant. percent response, % at 10 µM. 5,900 tested, 2% active; in the data active means percent response mostly above about 71%, no sharp cut-off; inactive means mostly below about 38%;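 further: higher means compound restores mutant binding toward wildtype level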
MEKK3-MEK5 inh – MEKK3 wild-type PB1 binding to MEK5, inhibitors, confirmation, biochemical, bead multiplex flow cytometry, single concentration, wildtype. shares compounds with MEKK3 PB1 HTS. Alexa488-MEK5 binding to MEKK3; active compounds read low. binding response (% of control), % at 10 µM. 5,900 tested, 1.8% active. AID 1894, 2009;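 active means binding response below 72% of control, or above a set upper limit, though filed actives all read lower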;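 further: 100% = DMSO only wells and 0% = binding blocked by excess unlabeled MEK5; lower values mean stronger disruption of MEK5 binding to MEKK3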
Starred values were filed as active, the others as inactive; i = inactive; x = not tested or not shown; [ ] = another dose, or the depositor's remark.

SMILES	MEKK3 PB1 HTS	MEKK2wt PB1 HTS	MEKK2mut PB1 HTS	NTR1 agonist	TMEM16A act	TMEM16A inh	MEKK2wt confirm	MEKK2mut-MEK5	MEKK3-MEK5 inh
Cc1cccc(NC(=O)c2ccc([N+](=O)[O-])cc2Cl)n1	137*	108	2	0	i	i	110	5	95
Cc1ccc(SCc2nc3ccccc3[nH]2)cc1	2.0*[inhibitor]	2.0*[inhibitor]	-37	0	i	i	104	8	106
Cc1nc(SCC(=O)NCC(F)(F)F)c2c(-c3cccs3)csc2n1	128*	104	0	6	i	i	96	-5	100
Cc1oncc1-c1csc(-c2ccccc2Cl)n1	100	97	-5	0	i	i	x	x	x
COc1ccc(NC(=O)CSc2ccc3c4c(cccc24)C(=O)c2ccccc2-3)cc1	93	56*[inhibitor]	-9	9	i	i	68	-18	90
CCCCN(CCCNC(=O)Cn1nc(CC)n2c(cc3sc(C)cc32)c1=O)Cc1ccccc1	101	111	12	4	i	i	x	x	x
CCOc1ccccc1NC(=O)CS(=O)(=O)c1cn(CC(=O)N2CCOCC2)c2ccccc12	106	109	11	1	i	i	x	x	x
COc1ccc(CNCCNC(=O)c2ccco2)c(OC)c1OC	127*	114	6	0	i	i	103	3	102
CCc1ccc(C(O)(CNCc2ccccc2)c2ccccc2)cc1 (stereo unspecified)	111	120	26*	8	i	i	114	9	106
CCn1c(SCC(=O)NCc2ccccc2)nnc1C(CO)NC(=O)c1ccccc1 (stereo unspecified)	95	98	3	0	i	i	x	x	x
CN(C)S(=O)(=O)c1cccc(NC(=S)Nc2cc(Cl)cc(Cl)c2)c1	111	150*	10	2	i	100*	114	3	107
COC(=O)c1ccc(Cn2cc(Cl)cn2)o1	92	91	-10	-1	i	i	x	x	x
O=S(=O)(Nc1cc(S(=O)(=O)N2CCOCC2)ccc1NCC1CCCO1)c1ccccc1F (stereo unspecified)	x	x	x	-1	i	x	x	x	x
CC(CNC(=O)CCC(=O)N1CCOc2ccc(Cl)cc21)c1ccccc1 (stereo unspecified)	102	97	-2	2	i	i	x	x	x
O=C(O)CCCC(=O)N1CCN(c2nc(-c3ccccc3Cl)c3cc(Br)ccc3n2)CC1	119	119	26*	-1	i	i	97	-7	98
COc1ccc(OC)c(C(=O)COC(=O)COc2ccccc2F)c1	x	x	x	2	i	x	x	x	x
CCOC(=O)c1cc(C)n(-c2c(C)n(C)n(-c3ccccc3)c2=O)c1C	103	105	11	-1	i	i	x	x	x
Cc1csc(=O)n1CCC(=O)OCC(=O)Nc1cc([N+](=O)[O-])ccc1Cl	x	x	x	0	i	i	x	x	x
CCCCCCNC(=O)N[C@@H](C(=O)NCCC[C@H]1CN2C(=NC[C@@H]2Cc2ccccc2)N1CCc1cccc(OC)c1)C(C)C	109	201*	46*	-1	x	i	169	49	104
CCc1cc2cc(C(=O)N3CCN(c4ccccc4)CC3)sc2s1	105	109	5	3	i	i	x	x	x
Cc1cccc(NC(=O)c2nc[nH]c2C(=O)N[C@@H](C)C(=O)OC(C)(C)C)c1	95	91	4	12	i	i	x	x	x
CN(C)CCCN(C(=O)CCOc1ccccc1)c1nc2c(F)cccc2s1	105	146*	41	x	i	x	142	24	106
Cc1ccc(-c2nc(CS(=O)CC(=O)NCc3ccc4c(c3)OCO4)c(C)o2)cc1 (stereo unspecified)	99	97	-4	-1	i	i	x	x	x
CC(C)C[C@@H](NC(=O)C1CCC(CNC(=O)[C@H](Cc2ccccc2)NC(=O)OC(C)(C)C)CC1)C(=O)O (stereo partly specified)	94	97	-5	0	i	x	x	x	x
O=C(Nc1ccc(Cl)c(Cl)c1)Nc1ccc(N2CCCC2)c(S(=O)(=O)Nc2ccccc2Cl)c1	107	44*[inhibitor]	44	12	i	i	102	4	104
SMILES	MEKK3 PB1 HTS	MEKK2wt PB1 HTS	MEKK2mut PB1 HTS	NTR1 agonist	TMEM16A act	TMEM16A inh	MEKK2wt confirm	MEKK2mut-MEK5	MEKK3-MEK5 inh
CCN=C(NCC)SC1CC(=O)N(c2ccc(OC)cc2)C1=O (stereo unspecified)	97	93	-3	0	i	i	x	x	x
O=C(O)Cc1c(C(=O)O)nnn1-c1ccc(Cl)cc1Cl	104	96	-1	-2	i	i	x	x	x
O=C(Nc1cc(C(F)(F)F)ccc1F)C1CCCCC1	72*[inhibitor]	80	-18	0	i	i	92	-4	94
COc1cc2cc(CCOC(=O)c3ccc(F)cc3)oc(=O)c2cc1OC	x	x	x	3	i	x	x	x	x
Cc1ccccc1C(=O)c1cccn1CC(=O)NCCN1CCN(c2cccc(C)c2C)CC1	104	144*	10	8	i	i	133	25	107
COc1ccc(CCC(=O)NCC(c2ccco2)N2CCc3ccccc32)cc1 (stereo unspecified)	x	x	x	0	i	i	x	x	x
